According to the supplement of paper PMC10849652:
Targets with a hit are over-represented here; the source holds about 7,900 in all. About 0.6% of all pairs of compound and target were hits.

The targets below were run with c1cn2cc(-c3ccc4cn[nH]c4c3)nc(Nc3ccc(N4CCOCC4)cc3)c2n1 [entospletinib] (assay: log2 fold change, soluble protein after heating vs DMSO (PISA); higher = thermal stabilisation; K562 cells, 10 uM, 30 min; active = over 0.2 and 3.5 SD of the protein, either way, in both replicates (recomputed)).
How it was run: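 Values are thermal stability changes relative to control samples and are taken from duplicates. They are stated as log2 fold changes. Before quantification by TMTpro 16plex LC-MS/MS with equalised channel sums, K562 cells at 2×10^6 cells/mL were treated with 10 μM compound for 30 min, heated in aliquots for 3 min across 48°C-58°C, pooled, extracted in PBS with 0.5% NP-40 at 4°C, and centrifuged at 21,000xg for 90 min to give the soluble supernatant.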

Chain of UniProt P02585 (P02585 whole entry, looked up): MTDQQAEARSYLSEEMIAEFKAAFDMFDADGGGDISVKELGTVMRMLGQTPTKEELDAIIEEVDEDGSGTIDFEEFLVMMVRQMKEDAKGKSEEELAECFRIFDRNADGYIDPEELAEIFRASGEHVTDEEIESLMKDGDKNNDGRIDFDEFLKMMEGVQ
Chain of UniProt O95155 (O95155 whole entry, looked up): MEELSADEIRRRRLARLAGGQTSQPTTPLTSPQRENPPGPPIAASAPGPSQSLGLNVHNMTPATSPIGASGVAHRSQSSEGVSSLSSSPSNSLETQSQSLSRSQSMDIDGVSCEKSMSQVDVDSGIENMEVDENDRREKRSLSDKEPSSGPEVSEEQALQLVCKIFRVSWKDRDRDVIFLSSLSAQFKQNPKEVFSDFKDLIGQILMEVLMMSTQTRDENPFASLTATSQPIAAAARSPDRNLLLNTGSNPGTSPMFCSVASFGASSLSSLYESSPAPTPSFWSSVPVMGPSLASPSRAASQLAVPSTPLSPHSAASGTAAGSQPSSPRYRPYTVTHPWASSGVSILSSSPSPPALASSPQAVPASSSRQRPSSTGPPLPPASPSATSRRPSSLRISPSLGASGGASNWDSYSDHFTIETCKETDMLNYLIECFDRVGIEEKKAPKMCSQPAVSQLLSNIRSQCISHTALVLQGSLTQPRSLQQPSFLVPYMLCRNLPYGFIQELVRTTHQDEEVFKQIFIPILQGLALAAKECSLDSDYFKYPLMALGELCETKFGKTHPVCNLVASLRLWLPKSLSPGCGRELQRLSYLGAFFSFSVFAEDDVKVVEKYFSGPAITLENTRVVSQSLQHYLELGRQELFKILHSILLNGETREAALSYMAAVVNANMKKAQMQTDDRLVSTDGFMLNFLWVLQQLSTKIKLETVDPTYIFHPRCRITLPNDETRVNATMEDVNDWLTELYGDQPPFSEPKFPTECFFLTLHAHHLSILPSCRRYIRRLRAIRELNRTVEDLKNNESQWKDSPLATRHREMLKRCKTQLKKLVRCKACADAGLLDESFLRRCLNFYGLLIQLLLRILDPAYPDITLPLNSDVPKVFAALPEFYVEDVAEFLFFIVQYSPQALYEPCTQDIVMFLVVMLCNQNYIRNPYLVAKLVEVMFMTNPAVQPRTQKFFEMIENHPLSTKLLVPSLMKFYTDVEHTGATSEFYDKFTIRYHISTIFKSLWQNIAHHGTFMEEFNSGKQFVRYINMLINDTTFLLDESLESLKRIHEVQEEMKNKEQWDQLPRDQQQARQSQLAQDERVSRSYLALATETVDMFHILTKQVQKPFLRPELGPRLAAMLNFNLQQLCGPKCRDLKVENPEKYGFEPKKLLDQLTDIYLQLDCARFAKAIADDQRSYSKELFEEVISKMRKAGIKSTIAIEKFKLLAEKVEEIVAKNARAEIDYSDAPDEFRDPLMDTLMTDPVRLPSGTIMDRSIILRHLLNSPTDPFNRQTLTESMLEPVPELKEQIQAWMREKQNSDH
Chain of UniProt Q96K49 (Q96K49 whole entry, looked up): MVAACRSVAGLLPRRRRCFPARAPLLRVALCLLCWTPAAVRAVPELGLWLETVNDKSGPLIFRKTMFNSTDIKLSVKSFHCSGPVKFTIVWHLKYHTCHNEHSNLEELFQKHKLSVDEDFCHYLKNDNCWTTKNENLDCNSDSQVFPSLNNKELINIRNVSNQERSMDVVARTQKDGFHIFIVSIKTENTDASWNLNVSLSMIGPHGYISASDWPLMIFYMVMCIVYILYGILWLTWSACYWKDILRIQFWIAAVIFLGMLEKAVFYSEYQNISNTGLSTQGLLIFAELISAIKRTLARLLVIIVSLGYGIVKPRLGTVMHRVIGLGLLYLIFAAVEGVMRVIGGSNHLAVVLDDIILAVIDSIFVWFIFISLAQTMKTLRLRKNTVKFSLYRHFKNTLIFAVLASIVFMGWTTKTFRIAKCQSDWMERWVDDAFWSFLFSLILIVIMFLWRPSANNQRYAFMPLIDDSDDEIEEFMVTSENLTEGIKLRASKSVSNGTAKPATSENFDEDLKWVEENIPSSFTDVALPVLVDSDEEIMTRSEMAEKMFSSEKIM
Chain of UniProt P12270 (P12270 whole entry, looked up): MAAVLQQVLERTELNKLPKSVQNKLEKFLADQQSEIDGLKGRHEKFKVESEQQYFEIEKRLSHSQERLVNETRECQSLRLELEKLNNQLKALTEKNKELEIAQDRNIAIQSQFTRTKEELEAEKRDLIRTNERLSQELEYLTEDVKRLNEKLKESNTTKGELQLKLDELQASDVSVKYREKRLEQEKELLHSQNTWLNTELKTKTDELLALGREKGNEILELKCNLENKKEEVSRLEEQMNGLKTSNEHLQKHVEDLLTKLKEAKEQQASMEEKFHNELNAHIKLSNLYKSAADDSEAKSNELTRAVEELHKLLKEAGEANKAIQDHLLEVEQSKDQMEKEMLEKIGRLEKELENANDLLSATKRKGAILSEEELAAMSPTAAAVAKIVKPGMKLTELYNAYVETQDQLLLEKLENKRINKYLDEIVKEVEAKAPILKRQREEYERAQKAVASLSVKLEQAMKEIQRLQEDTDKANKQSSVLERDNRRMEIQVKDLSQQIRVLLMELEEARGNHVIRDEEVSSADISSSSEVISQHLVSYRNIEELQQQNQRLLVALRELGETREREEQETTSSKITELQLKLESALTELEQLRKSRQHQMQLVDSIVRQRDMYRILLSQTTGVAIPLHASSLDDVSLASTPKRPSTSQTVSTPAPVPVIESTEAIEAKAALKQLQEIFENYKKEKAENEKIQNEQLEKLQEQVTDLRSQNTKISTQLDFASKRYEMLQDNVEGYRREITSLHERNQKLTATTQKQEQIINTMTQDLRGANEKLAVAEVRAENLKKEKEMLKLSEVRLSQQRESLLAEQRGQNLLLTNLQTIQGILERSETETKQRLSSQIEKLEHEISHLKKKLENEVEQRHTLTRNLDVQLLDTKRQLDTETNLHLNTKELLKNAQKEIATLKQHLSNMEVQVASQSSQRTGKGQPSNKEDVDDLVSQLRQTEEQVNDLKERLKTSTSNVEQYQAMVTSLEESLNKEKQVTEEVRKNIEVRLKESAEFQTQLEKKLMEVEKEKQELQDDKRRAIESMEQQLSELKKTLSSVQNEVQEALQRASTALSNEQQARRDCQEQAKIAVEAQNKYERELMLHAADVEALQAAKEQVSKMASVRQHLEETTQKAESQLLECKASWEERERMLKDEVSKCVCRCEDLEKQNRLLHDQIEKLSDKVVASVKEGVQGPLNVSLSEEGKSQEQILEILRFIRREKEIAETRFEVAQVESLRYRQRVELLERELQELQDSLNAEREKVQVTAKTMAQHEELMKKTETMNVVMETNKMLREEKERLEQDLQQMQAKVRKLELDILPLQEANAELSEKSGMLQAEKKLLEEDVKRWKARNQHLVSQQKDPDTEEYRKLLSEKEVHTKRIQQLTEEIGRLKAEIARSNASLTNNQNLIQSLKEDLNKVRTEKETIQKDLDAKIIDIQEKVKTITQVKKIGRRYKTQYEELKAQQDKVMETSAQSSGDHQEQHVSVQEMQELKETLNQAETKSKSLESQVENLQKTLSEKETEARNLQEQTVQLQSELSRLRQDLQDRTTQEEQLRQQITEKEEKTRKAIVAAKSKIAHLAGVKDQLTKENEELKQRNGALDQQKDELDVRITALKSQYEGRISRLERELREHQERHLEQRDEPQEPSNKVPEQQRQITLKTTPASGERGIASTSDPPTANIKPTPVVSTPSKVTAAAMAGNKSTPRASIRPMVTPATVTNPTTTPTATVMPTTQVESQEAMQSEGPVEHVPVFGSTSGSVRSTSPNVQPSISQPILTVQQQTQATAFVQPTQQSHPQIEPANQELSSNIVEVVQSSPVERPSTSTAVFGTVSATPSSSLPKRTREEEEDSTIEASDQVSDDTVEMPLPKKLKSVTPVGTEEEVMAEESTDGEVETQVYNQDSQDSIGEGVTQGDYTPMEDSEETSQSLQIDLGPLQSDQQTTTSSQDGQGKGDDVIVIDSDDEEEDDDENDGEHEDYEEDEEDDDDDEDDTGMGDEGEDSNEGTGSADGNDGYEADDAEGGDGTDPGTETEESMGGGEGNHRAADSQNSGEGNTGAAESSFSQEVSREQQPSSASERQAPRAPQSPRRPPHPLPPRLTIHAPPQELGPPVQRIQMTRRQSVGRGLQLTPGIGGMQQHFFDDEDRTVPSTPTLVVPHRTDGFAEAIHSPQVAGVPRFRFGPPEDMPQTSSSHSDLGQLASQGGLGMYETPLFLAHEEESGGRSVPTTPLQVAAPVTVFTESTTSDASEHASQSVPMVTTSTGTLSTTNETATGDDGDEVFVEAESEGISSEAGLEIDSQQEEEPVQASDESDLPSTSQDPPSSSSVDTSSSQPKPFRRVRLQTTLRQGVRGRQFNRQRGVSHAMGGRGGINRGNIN
Chain of UniProt Q9BQB6 (Q9BQB6 whole entry, looked up): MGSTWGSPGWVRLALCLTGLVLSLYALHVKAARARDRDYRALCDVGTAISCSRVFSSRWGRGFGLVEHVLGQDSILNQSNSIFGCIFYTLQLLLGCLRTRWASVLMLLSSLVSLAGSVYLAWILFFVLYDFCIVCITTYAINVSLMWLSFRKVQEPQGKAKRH
Chain of UniProt Q9UL33 (Q9UL33 whole entry, looked up): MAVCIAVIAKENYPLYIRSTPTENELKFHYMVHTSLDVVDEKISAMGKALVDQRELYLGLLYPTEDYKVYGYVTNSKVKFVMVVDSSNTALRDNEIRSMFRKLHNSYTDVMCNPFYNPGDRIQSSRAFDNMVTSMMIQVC
Chain of UniProt Q9BUB7 (Q9BUB7 whole entry, looked up): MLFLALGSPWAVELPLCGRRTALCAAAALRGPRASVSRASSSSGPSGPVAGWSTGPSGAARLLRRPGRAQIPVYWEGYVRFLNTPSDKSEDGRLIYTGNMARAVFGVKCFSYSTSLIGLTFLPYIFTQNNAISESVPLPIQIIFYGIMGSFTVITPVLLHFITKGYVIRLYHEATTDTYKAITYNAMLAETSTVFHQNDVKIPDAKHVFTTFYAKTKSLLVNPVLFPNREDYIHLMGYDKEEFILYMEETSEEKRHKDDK

log2 fold change, inactive:
U2AF1 isoform 2 (UniProt Q01081) -0.052, TRAPPC13 isoform 5 (UniProt A5PLN9) -0.022, WNK1 isoform 7 (UniProt Q9H4A3) -0.005, WDR11 (UniProt Q9BZH6) -0.403, UBE4B isoform 4 (UniProt O95155) -0.03, TMEM189-UBE2V1 (UniProt I3L0A0) -0.017, TNNC2 (UniProt P02585) -0.038, TMEM70 (UniProt Q9BUB7) -0.009, VKORC1 (UniProt Q9BQB6) 0.006, XRCC6 (UniProt P12956) 0, USP7 (UniProt Q93009) -0.019, TRAPPC2L (UniProt Q9UL33) 0.039, USP14 (UniProt P54578) -0.03, TYW1 (UniProt Q9NV66) 0.003, TMEM87B (UniProt Q96K49) 0.063, XPNPEP1 isoform 3 (UniProt Q9NQW7) -0.027, TPR (UniProt P12270) 0.067, UBA6 0.014, WDCP (UniProt Q9H6R7) -0.024, U2AF1L5 (UniProt P0DN76) -0.497, TMEM214 (UniProt Q6NUQ4) -0.015, TXNRD1 isoform 7 (UniProt Q16881) 0.04
